Drawing on PubChem BioAssay (EPA / NIEHS), this text covers outcome and AC50 for 39 compounds.

Some compounds were tested as several samples or in several runs, with calls that do not always agree. Calls of active or inactive are those of the source. The calls were made as follows: active = hit-call score of the fitted dose curve at least 0.9, where 1 is the maximum; inactive = score below 0.9.

This assay can be described thus: ATG_RORE_CIS: Attagene CIS-FACTORIAL HepG2 Assay for human RAR-related Orphan Receptor Element (RORE) (AID 2282959). As to conditions: HepG2 Attagene cis-factorial RORE reporter, mRNA; actives raise or lower the signal. The method, then:
ATG_CIS is a cell-based, multiplexed-readout assay that uses HepG2, a human liver cell line, with measurements taken at 24 hours after chemical dosing in a 24-well plate.ATG_RORE_CIS is one of 52 assay component(s) measured or calculated from the ATG_CIS assay. It is designed to make measurements of mRNA induction, a form of inducible reporter, as detected with fluorescence intensity signals by Reverse transcription polymerase chain reaction (RT-PCR) and Capillary electrophoresis technology.Data from the assay component ATG_RORE_CIS was analyzed into 1 assay endpoint. This assay endpoint, ATG_RORE_CIS, was analyzed with bidirectional fitting relative to DMSO as the negative control and baseline of activity. Using a type of inducible reporter, measures of mRNA for gain or loss-of-signal activity can be used to understand the reporter gene at the transcription factor-level as they relate to the gene RORA and RORB and RORC. Furthermore, this assay endpoint can be referred to as a primary readout, because this assay has produced multiple assay endpoints where this one serves a reporter gene function. To generalize the intended target to other relatable targets, this assay endpoint is annotated to the nuclear receptor intended target family, where the subfamily is orphan.
Human liver HepG2 cells are transiently transfected with multiple reporter transcription units (MRTUs) in 6-well plates using FuGene 6 reagent (Roche; 3 ml FuGene/1 mg DNA). The MRTU constructs are regulated by a cis-regulating element (promoter). […] A major difference between the CIS and TRANS system is that in CIS activities of endogenous TFs are measured, whereas the TRANS assay evaluates changes in activities of exogenous, chimeric NR-Gal4 proteins. […] At the end of 24 hour incubation, total RNA was isolated using TriZol reagent (Invitrogen). The isolated RNA is then reverse-transcribed using oligo(dT) primer and Mo-MLV reverse transcriptase (Invitrogen) with DNAse I (Ambion) treatment for 30 min. The one-tenth of the produced cDNA was amplified by PCR using Taq DNA polymerase (Invitrogen) and two reporter sequence-specific primers. The PCR products were fluorescently labeled by primer extension with 6-arboxyfluorescein (6-FAM) 5'-labeled reporter sequence-specific primer (2 min at 95 C, 20 s at 68 C and 10 min at 72 C) and these products were digested with 5U of HpaI (New England Biolabs) for 2h at 37 C. The fragments were purified using Qiaquick PCR columns (Qiagen), analyzed on an ABI 3130xL genetic analyzer (Applied Biosystems) with peak positions identified by using a set of X-rhodamine (ROX)-labeled MapMarker1000 molecular weight standards (BioVentures). The raw capillary electrophoresis data was processed using Attagraph software (Attagene).
Take `C=C(C)C(=O)OCC(F)(F)C(F)(F)C(F)(F)C(F)(F)C(F)(F)C(F)(F)C(F)(F)F`: the result was inactive.
For `N=C(N)C(F)(F)C(F)(F)C(F)(F)C(F)(F)C(F)(F)C(F)(F)C(F)(F)F`, the compound was classed as inactive.
Consider `CCCCCCC(C)OC(=O)CCCCC(=O)OC(C)CCCCCC` (stereo not given), for which the result was inactive.
The same measure, in the same setting: for `O=C(OCCOCCOCCOC(=O)c1ccccc1)c1ccccc1` the value was “inactive”; for `CCCCCCOC(=O)c1ccccc1O`, “inactive”.
Same read-out and setting: for `CCC(=O)OCCc1ccccc1` the value was “inactive”; for `O=C(O)C(F)(F)C(F)(F)C(F)(F)C(F)(F)C(F)(F)C(F)(F)C(F)(F)C(F)(F)C(F)(F)C(F)(F)C(F)(F)C(F)(F)F`, “inactive”; for `CC(C)(C)C(=O)CC(=O)C(F)(F)C(F)(F)C(F)(F)F`, “inactive”.
For the compound `FC(F)(I)C(F)(F)C(F)(F)C(F)(F)I`, the compound was classed as inactive.
Same read-out and setting: for `CC(C)OC(=O)c1ccccc1C(=O)OC(C)C` the value was “inactive”.
Still for that read-out and setting: for `C(=C(c1ccccc1)c1ccccc1)c1ccccc1` the value was “inactive”.
For the compound `CC(=O)Nc1ccc(N=Nc2cc(C)ccc2O)cc1`, the result was inactive.
Same read-out and setting: for `CCCCCCOC(=O)c1ccccc1` the value was “inactive”; for `C=CC(=O)OCC(F)(F)C(F)(F)C(F)(F)C(F)(F)C(F)(F)C(F)(F)C(F)(F)F`, “inactive”.
The same measure, in the same setting: for `CCCCCCCOC(=O)c1ccccc1C(=O)OCCCCCCC` the value was “inactive”.
Still for that read-out and setting: for `FC(F)(F)C(F)(F)C(F)(F)C(F)(F)CCI` the value was “inactive”; for `CCO[Si](CCC(F)(F)C(F)(F)C(F)(F)C(F)(F)C(F)(F)C(F)(F)F)(OCC)OCC`, “inactive”; for `COC(=O)C1CCC(C(=O)OC)CC1` (stereo not given), “inactive”.
As for `C=CC(F)(F)C(F)(F)C(F)(F)C(F)(F)C(F)(F)C(F)(F)C(F)(F)C(F)(F)F`, the compound was classed as inactive.
Turning to `CCCCC(CC)COP(=O)(O)OCC(CC)CCCC` (stereo not given), the call was inactive.
`C=C(C)C(=O)OCCC(F)(F)C(F)(F)C(F)(F)C(F)(F)C(F)(C(F)(F)F)C(F)(F)F`: the compound was called inactive.
On the same count and under the same terms, for `C=C(C)C(=O)OCC(F)(F)C(F)(F)C(F)(F)F` the value was “inactive”; for `O=C(O)C(F)(OC(F)(F)C(F)(OC(F)(F)C(F)(F)C(F)(F)F)C(F)(F)F)C(F)(F)F` (stereo not given), “inactive”.
Same read-out and setting: for `O=S(=O)(OCC(F)F)C(F)(F)F` the value was “inactive”; for `CC(C)c1ccccc1N`, “inactive”; for `C=CC(F)(F)C(F)(F)C(F)(F)C(F)(F)C(F)(F)C(F)(F)C(F)(F)C(F)(F)C=C`, “inactive”.
Still for that read-out and setting: for `CCCCOCCOCCOC(=O)CCCCC(=O)OCCOCCOCCCC` the value was “inactive”; for `c1ccc(-c2ccccc2-c2ccccc2)cc1`, “inactive”.
For `FC(F)(F)C(F)(F)C(F)(F)C(F)(F)C(F)(F)C(F)(F)C(F)(F)C(F)(F)CCS`, the result was inactive.
Regarding `C=CC(=O)OCC(F)(F)C(F)(F)C(F)(F)C(F)(F)COC(=O)C=C`, the concentration at half-maximal activity (AC50) was 40.3 µM (active).
Regarding `O=C(O)C(F)(F)C(F)(F)C(F)F`, the result was inactive.
Still for that read-out and setting: for `CC/C=C\CCOC(=O)c1ccccc1` the value was “inactive”; for `O=C(O)C(F)(OC(F)(F)C(F)(OC(F)(F)C(F)(OC(F)(F)C(F)(F)C(F)(F)F)C(F)(F)F)C(F)(F)F)C(F)(F)F` (stereo not given), “inactive”; for `O=C(O)C(F)(F)C(F)(F)C(F)(F)F`, “inactive”.
The same measure, in the same setting: for `CCCCCCCCC(F)(F)C(F)(F)C(F)(F)C(F)(F)C(F)(F)C(F)(F)F` the value was “inactive”; for `[Co]`, “inactive”.
For `OCCCC(F)(F)C(F)(F)C(F)(F)C(F)(F)C(F)(F)C(F)(F)C(F)(F)F`, the half-maximal activity concentration (AC50) is 247 µM (active) and the compound was classed as inactive.
With `OCC(F)(F)C(F)(F)C(F)(F)C(F)(F)C(F)(F)C(F)(F)F`, the compound was classed as inactive.
Still for that read-out and setting: for `OCCCC(F)(F)C(F)(F)C(F)(F)F` the value was “inactive”.

As usually defined, the AC50 is the midpoint of the concentration-response curve, whichever way the signal moves.
